# Screening results: PubChem BioAssay, National Center for Advancing Translational Sciences (NCATS)
# The list is not random: actives were taken first. Their share in the collection is about 7.9%.
# HT1080NT lethal: kills 2HG-producing HT-1080-NT fibrosarcoma cells | HT-1080-NT fibrosarcoma viability, CellTiter-Glo ATP luminescence, 48 h | Potency, µM (series often up to 46.1 µM), actives largely listed as cytotoxic | actives 1.6% (n = 360,000) | AID 686970;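 also: NT is the 2HG producing partner of a matched IDH1 knockdown line; nearly all actives have a fitted effect of over 55% in size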
#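 Toxicity toward the 2HG-producing NT line was scored as %Activity, normalised to DMSO and no-cell wells, from CellTiter-Glo luminescence after 48 hours' treatment.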
# KB-V1 MDR tox: kills drug-selected multidrug resistant KB-V1 cells | KB-V1 MDR cells viability, CellTiter-Glo, 72 h | Potency, µM (titrated, usually from 46.1 µM), most hits filed as cytotoxic | actives 3.4% (n = 400,000) | AID 1347076; also: nearly all actives have a fitted effect of over 60% in size
#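 In this primary screen, KB-V1 cells overexpressing P-gp are incubated with library compounds (lowest to highest concentration) for 72 h at 37 degrees C before a luminescent ATP viability read.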
# SW480 rereplic: induces DNA re-replication in SW480 colon adenocarcinoma cells | actives 1.8% (n = 340,000) | Potency, µM (series often up to 46.1 µM), usual class: activators | SW480 DNA re-replication, Hoechst DNA content imaging, 48 h; also: nearly all actives have a fitted effect of over 55% in size
#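 First, 250 cells per well were seeded. Next, compound or vehicle (23 nL) was pinned in, plates sat 48 hr at 37 C. Finally Hoechst was added for 40 min before fluorescence scanning.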
# HT1080 IDH1KD tx: kills HT-1080 cells with IDH1 knockdown. HT-1080 IDH1 knockdown viability, ATP luminescence, 48 h. Potency, µM (series often up to 46.1 µM), most hits filed as cytotoxic. actives 2% (n = 360,000). AID 686971
#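 In this qHTS, HT-1080 cells depleted of IDH1 are exposed for 48 h at 37 °C to compound titrations. Toxicity is scored from CellTiter-Glo luminescence, with DMSO as full viability and medium alone as none.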
# MCF10A rerep: induces DNA re-replication in MCF 10a normal breast cells | MCF 10A DNA re-replication, Hoechst nuclear intensity, 48 h | Potency, µM (doses to about 46.1 µM), most hits filed as activators | actives 2.9% (n = 350,000) | AID 624296; also: nearly all actives have a fitted effect of over 50% in size
# KB-3-1 tox: KB-3-1 parental cell cytotoxicity. KB-3-1 viability, CellTiter-Glo ATP luminescence, 72 h. Potency, µM (top dose mostly 46.1 µM), usual class: cytotoxic. actives 1.4% (n = 400,000); also: nearly all actives have a fitted effect of over 60% in size
#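 Cells are dispensed, compounds pinned in, plates held at 37 °C for 72 h, then CellTiter-Glo is added and luminescence read after 10 minutes. Cell line: parental KB-3-1 in phenol-red-free DMEM, 10% FBS.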
# Numbers stand for hits; - = inactive; ? = inconclusive; . = not tested or not shown; [ ] = another dose, or the depositor's remark. Calls follow the shape of the dose curve; as a rule, active = well fitted curve in the direction sought with a large enough effect; inconclusive = small, poorly fitted or top-dose-only effect, or another doubt; inactive = no such curve, though single readings can be large; an effect the other way counts as inactive or inconclusive.
SMILES,HT1080NT lethal,KB-V1 MDR tox,SW480 rereplic,HT1080 IDH1KD tx,MCF10A rerep,KB-3-1 tox
CCCCC[C@H](O)/C=C/[C@H]1CCC(=O)[C@@H]1CCCCCCC(=O)N1CCCCC1CO (stereo not given in full),16µM,-,-,13µM,?,-
CCOCCc1nnc(N)s1,-,-,14.6µM,-,8.2µM,-
CC(C)CC(=O)/C=C/n1c(=S)oc2ccccc21,-,?,8.2µM,?,3.66µM,?
COc1ccccc1CNC(=O)CCc1c(C)c2ccc(OC)c(C)c2oc1=O,.,-,.,.,.,-
Cc1ccc2nc3n(c(=O)c2c1)-c1cc2ccccc2cc1C(=O)NC3Cc1ccccc1 (stereo not given),?,?,.,14.6µM,.,?
CC1CCC(Nc2nc3c(-c4ccc(Cl)cc4)nnn3c3ccccc23)CC1 (stereo not given),.,-,.,.,.,-
Cc1ccc(S(=O)(=O)NCC(=O)N(CC(=O)NC2CCCC2)CC2CCCO2)cc1 (stereo not given),-,-,-,-,-,-
CCOc1ccccc1NC(=O)CSc1nc2ccccc2nc1N1CCCC1,-,-,?,-,14.6µM,-
Cc1cccc(CCNC(=O)c2cc3c(=O)[nH]c4ccc(C)cc4c3s2)c1,.,-,.,.,.,-
CCc1cccc(NS(=O)(=O)c2cc(-c3cnc(C)o3)ccc2OC)c1,.,-,.,.,.,-
COc1ccc(Br)cc1/C=C/C(=O)Nc1ccc2ccccc2c1,-,-,-,-,?,-
Nc1cccc2c1C(=O)N(C(=O)/C=C/c1cccc(F)c1)C2=O,18µM,?,18µM,16µM,?,?
CC(C(=O)Nc1ccc(C#N)cc1)N(C)CC(=O)Nc1ccccc1Br (stereo not given),?,-,-,23µM,-,-
CCOC(=O)C1(Cc2cccc(F)c2)CCN(Cc2cnn(CC)c2)CC1,-,-,-,?,?,-
COc1ccc(NC(=O)CSCC(=O)N(C)CC(=O)Nc2ccc(Cl)c(C(F)(F)F)c2)cc1,?,-,?,-,-,-
CCOC(=O)C1(C)C=C(Nc2cccc(C(=O)O)c2)C(=O)N1c1cccc(C(=O)O)c1 (stereo not given),.,?,.,.,.,-
Cc1ccc(S(=O)(=O)Nc2ccc(O)c(Sc3ncn[nH]3)c2)cc1,-,-,-,-,-,-
CCCCn1c2c(c(=N)c3c1CCC3)CCC2,-,-,-[9.22 µM],-,-,4.11µM
CCOC(=O)c1sc(Nc2nc3ccc(OC)cc3s2)cc1C,?,-,?,?,18.4µM,-
CCCn1c(O)c(N=NC(=O)c2cccnc2)c2cc(Br)ccc21,18µM,?,?,-,?,-
CCNc1ccc(C(=O)OCC)cc1NC(=O)c1cccc(S(=O)(=O)N(C)c2ccccc2)c1,-,-,-,-,-,-
Cc1cc(C(=O)COC(=O)c2n[nH]c3ccccc23)c(C)n1C,-,-,-,-,-,-
CCC(O)(CC)C(=O)NN(C(=O)CCl)c1ccccc1,-,-,?,?,-,?
CCOc1cc(C2C3=C(CCCC3=O)Nc3ccc4ncccc4c32)ccc1O (stereo not given),?,-,18µM,?,?,13µM
COc1ncnc2c1sc1nc(-c3ccccc3)c3c(c12)CCCC3,-,?,-,-,-,-
SMILES,HT1080NT lethal,KB-V1 MDR tox,SW480 rereplic,HT1080 IDH1KD tx,MCF10A rerep,KB-3-1 tox
Cc1[nH]c2ccc(C(=O)N3CCCC3)cc2c1C,-,?,-,-,-,-
Cc1ccc2c(c1)-c1c(cnc3cc(-c4ccc(F)cc4)nn13)CO2,.,-,.,.,.,-
CCN(CC)c1nc(SCCOC(=O)Nc2ccccc2)nc(N(CC)CC)n1,?,20.6µM,-,?,9.2µM,-
COC1OC2COC(c3ccccc3)OC2C(NC(C)=O)C1OC(C)=O (stereo not given),-,-,.,-,.,-
O=C(COc1ccc2c(c1)CCC2)N1CCc2ccccc21,-,-,?,-,25.9µM,-
c1cncc(CNc2ncnc3ccc(-c4ccc5c(c4)OCO5)cc23)c1,.,-,-,.,-,-
Cc1ccc(CCNS(=O)(=O)c2cc(-c3cc(C)no3)ccc2C)cc1,.,-,.,.,.,-
COc1ccc(CCNC(=O)CS(=O)Cc2nc(-c3ccc(C)cc3)oc2C)c(OC)c1 (stereo not given),.,-,.,.,.,-
Cc1ccc(NC(=O)CSc2ccccc2NC(=O)c2ccccc2)cc1Cl,-,?,-,?,20.6µM,-
COc1ccc(N2CCN(C(=O)COc3ccccc3C#N)CC2)cc1,.,-,.,.,.,-
CCOC(=O)CSc1c(-c2cccs2)[nH]c2ccccc12,18µM,?,?,?,23µM,?
CN(C)C=NC(=O)c1cc2c(n(-c3ccccc3)c1=O)CC(C)(C)CC2=O,.,-,.,.,.,-
COc1cc(SC)ccc1C(=O)Nc1ccc(S(=O)(=O)Nc2nccc(C)n2)cc1,.,-,.,.,.,-
O=C(CN1C2=NCCCN2c2ccccc21)c1ccc(Cl)cc1Cl,-,13µM,-,-,-,?
O=C(CN(Cc1ccccc1F)S(=O)(=O)c1ccc(Cl)cc1)NCCC1=CCCCC1,?,6.5µM,-,?,?,?
COc1ccc(C(=O)/C=C/C(=O)N(Cc2ccccc2)C(C(=O)NC2CCCCC2)c2ccncc2)c(O)c1 (stereo not given),-,0.92µM,-,-,-,-
COc1cc(C2C(C#N)=C(N)Oc3cc4c(cc32)OCO4)cc(OC)c1OC (stereo not given),0.0366µM,0.231µM,?,0.0291µM,?,0.0052µM
CCOc1ccccc1CNC(=O)c1cccn1-c1nnc(N2CCCC2)s1,.,-,.,.,.,-
Cc1cccn2c(=O)c3cc(C(=O)NC4CCCC4)c(=N)n(CCCN4CCOCC4)c3nc12,-,-,1.46µM,?,-,-
CCOCCCn1c(=NC(=O)c2ccco2)c(C(=O)OCC)cc2c(=O)n3cccc(C)c3nc21,-,?,1.6µM,-,?,-
CC1=C(c2ccccc2)C(=S)NC(C)(C)C1,-,-,-,33µM,-,-
Cc1c(C(=O)O)sc2nc(/C=C/c3cccc(F)c3)[nH]c(=O)c12,-,-,-,-,18.4µM,-
Cc1ccc(C2(CCNS(=O)(=O)c3ccc(C)cc3)CCOC(C(C)C)C2)cc1 (stereo not given),-,3.66µM,-,-,?,?
Cn1nc([N+](=O)[O-])nc1Sc1nnc(-c2ccccc2)o1,?,-,4.1µM,?,?,?
